# MITF primary: human MITF inhibition, primary screen. O75030. AlphaScreen MITF homodimerization, bead proximity signal. inhibition, % at 2.6 µM. actives 0.91% (n = 650,000). AID 1259374; in the data active means inhibition above about 50%;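 further: 0% = vehicle wells with protein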
# TEAD-YAP block: TEAD-YAP interaction inhibition | HEK-TIYL cells, TEAD-Gal4/YAP UAS-luciferase luminescence | inhibition, % at 9.12 µM | actives 1.4% (n = 640,000) | AID 1259422; in the data active means inhibition above about 32%;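 further: 0% = median of test compound wells and 100% = reference inhibitor wells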
# FBW7 activator: activators of human E3 ligase FBW7 | AlphaScreen FBW7–phospho-cyclin E peptide binding, activator screen | normalized activity (activation), % at 26.1 µM | AID 1259310 | actives 0.13% (n = 650,000); in the data active means normalized activity above about 1.9%;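 further: purified mutant Fbw7 with reduced substrate affinity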
# GPR151 activ: activators of human GPR151. Q8TDV0. PathHunter beta-arrestin GPR151 cells, luminescence. activation, % at 11.2 µM. actives 1% (n = 650,000). AID 1508602; in the data active means activation above about 4.9%;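 further: 0% = median of compound wells and 100% = cells with positive control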
# Target sequence (Q8TDV0 whole entry, looked up): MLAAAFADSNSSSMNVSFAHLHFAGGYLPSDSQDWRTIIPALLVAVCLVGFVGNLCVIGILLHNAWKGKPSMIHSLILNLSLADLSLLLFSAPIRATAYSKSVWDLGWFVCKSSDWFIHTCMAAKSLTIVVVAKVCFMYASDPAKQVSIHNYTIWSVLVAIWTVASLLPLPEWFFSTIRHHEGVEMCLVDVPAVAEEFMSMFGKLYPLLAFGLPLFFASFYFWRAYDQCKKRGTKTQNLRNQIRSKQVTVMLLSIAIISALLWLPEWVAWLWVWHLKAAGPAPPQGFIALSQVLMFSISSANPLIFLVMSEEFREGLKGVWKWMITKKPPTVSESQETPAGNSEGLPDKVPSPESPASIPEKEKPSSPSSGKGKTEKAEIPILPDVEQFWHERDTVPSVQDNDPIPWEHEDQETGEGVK
# Starred values were filed as active, the others as inactive. A selection: hits, their analogues and other compounds. The true share with any hit is near 3.4%.
SMILES,MITF primary,TEAD-YAP block,FBW7 activator,GPR151 activ
COc1ccc(NC(=O)c2c(Cl)nc(Cl)c([N+](=O)[O-])c2Cl)cc1,-2,85*,0,3
Cc1ccc(NC(=O)Cc2nn(C)c(=O)c3ccccc23)cc1,-11,42*,0,3
COc1ccc(-c2n[nH]c(=S)n2-c2ccc(C(C)=O)cc2)cc1,14,0,0,-1
ClCc1nc2cc3ccccc3cc2[nH]1,-3,40*,0,0
CNC(=O)c1cc(F)ccc1Nc1cc(Nc2cc(-c3cncnc3)nc(C)n2)ncc1C(F)(F)F,-5,55*,0,-1
O=C(CSc1nnc2c(n1)[nH]c1ccccc12)Nc1ccccc1F,0,-19,0,-1
COc1ccc(/C=C2/Sc3ccc(C(=O)NC(C)(C)C)cc3NC2=O)cc1,-1,-4,0,0
COc1cc(C(=O)Nc2ccc(C)c(C)c2)cc(OC)c1OC,12,-1,1,0
Cc1cccc(-n2nc3c(c2NC(=O)c2ccccc2I)CS(=O)(=O)C3)c1C,9,8,1,1
O=C(NC(=S)Nc1ccc(NC(=O)c2ccco2)cc1)c1cccc(F)c1,4,1,0,0
CCn1c(SCC(=O)N2CCCC2)nnc1-c1c[nH]c2ccccc12,-7,1,0,0
C=CCOc1c(Cl)cc(C=C2C(=O)NC(=S)NC2=O)cc1OC,-11,3,0,-1
O=C(NCc1cccnc1)c1csc(-c2csc3ccccc23)n1,17,15,0,-2
O=C(Cc1csc(N2CCOCC2)n1)N/N=C/c1ccc(O)c(O)c1O,66*,4,-1,0
COC(=O)c1ccc2c(=O)n(Cc3ccc(C(=O)NCCN4CCC(C)CC4)cc3)c(=S)[nH]c2c1,-11,-17,0,-2
CN(CCc1ccccn1)Cc1ccccc1C(F)(F)F,35,-2,0,-1
Cc1cc(C)cc(OCC(=O)Nc2ccc(NC(=O)c3cccs3)cc2)c1,-11,-8,2.2*,0
Cc1cnc(Nc2ccc(N3CCOCC3)cc2)nc1NCCN1CCOCC1,1,0,0,1
CCN1CCN(Cc2ccc(NC(=O)Nc3ccccc3Cl)cc2)CC1,19,34*,0,0
O=C1N=C(N2CCOCC2)S/C1=C/c1ccc(O)cc1,8,47*,0,0
CN(Cc1ccccc1)C1=CC(=[N+]2CCCC2)CC(C)(C)C1,-3,80*,0,1
OCCNc1nc(Nc2ccncn2)nc2c1ncn2-c1ccccc1,9,3,0,0
C=CCN1C(=O)/C(=C/c2cc(C)n(-c3cccc(C(=O)O)c3)c2C)C(=O)NC1=S,37,2,-1,-2
O=C(c1cccc(Br)c1)c1cn[nH]c1-c1ccccc1O,5,46*,0,1
O=C1N/C(=N\N=C/c2ccc3c(c2)OCO3)S/C1=C/c1ccc(O)cc1,-5,49*,1,0
SMILES,MITF primary,TEAD-YAP block,FBW7 activator,GPR151 activ
Cc1cccc(N2C(=O)NC(=O)/C(=C/c3ccc(I)o3)C2=O)c1,58*,-3,0,-2
CCC(=O)/C=C1/Sc2ccc(OC)cc2N1CC,3,8,0,-1
Cc1ncn(-c2ccc(Nc3ncc4cccc(-c5ncco5)c4n3)cc2)n1,43,70*,1,-1
c1ccc(CCNc2nccn3c(-c4ccoc4)cnc23)nc1,-23,31,0,-3
COC(=O)c1cc2c(cc1NC(=O)c1cccc3c1SCCC3=O)OCO2,-1,51*,0,0
Nc1ccc2nc3c(c(Cl)c2c1)CCCC3,9,33*,0,1
c1cn(-c2ccc(Nc3nc(NCCN4CCOCC4)c4ncn(C5CCCCC5)c4n3)cc2)cn1,8,47*,0,0
Cc1c(Cl)cccc1NC(=O)CSC1=C(C#N)C(c2ccco2)C2=C(CCCC2=O)N1 (stereo not given),49,38*,0,1
O=C(Nc1cnn(C23CC4CC(CC(C4)C2)C3)c1)c1cnn2cccnc12,4,58*,0,0
NC(=O)c1ccc(NC(=O)c2ccc3ccccc3c2)cc1,23,-77,1,1
N#Cc1c(SCC(=O)Nc2cccc(C(F)(F)F)c2)nc2c(c1-c1cccs1)CCCC2,-16,1,0,0
COc1cc2nc(N3CCCCCC3)cc(C)c2c(OC)c1OC,8,2,0,-1
